# PubChem BioAssay AID1974 (The Scripps Research Institute Molecular Screening Center, 2009)
# In all, about 300,000 compounds went through this assay and about 3,200 (1.1%) were called active. The full list was thinned out, with actives kept by preference. Values without a mark were called inactive.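 The calls were made as follows: active = inhibition above the campaign mean inhibition plus 3 SD (cut at about 35% in these data); inactive = the rest.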
# Molecular target: Glutathione S-transferase omega-1 (Homo sapiens) (UniProt P78417)
# Sequence (P78417 whole entry, looked up): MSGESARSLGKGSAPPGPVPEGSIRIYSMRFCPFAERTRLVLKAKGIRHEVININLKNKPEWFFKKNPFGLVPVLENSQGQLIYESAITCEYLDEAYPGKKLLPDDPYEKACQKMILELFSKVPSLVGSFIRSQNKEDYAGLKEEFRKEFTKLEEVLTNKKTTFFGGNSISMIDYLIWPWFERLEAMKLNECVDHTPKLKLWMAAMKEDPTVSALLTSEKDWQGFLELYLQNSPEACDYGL
# Experiment: human GSTO1 enzyme inhibition – biochemical, fluorescence polarization, counter-screen for RBBP9 inhibitor project, primary screen (AID 1974);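 also: 0% = GSTO1-1 with DMSO and 100% = wells lacking GSTO1-1 enzyme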
# Details: recombinant GSTO1, activity-based probe fluorescence polarization; at 5.96 µM; stronger effect = higher value
row,SMILES,inhibition
1,Cc1cc(Cl)c(S(=O)(=O)NCC2CCCO2)cc1OCC(N)=O (configuration not stated),-0.4%
2,COc1ccc(-c2c(NC(=O)c3ccco3)oc3ccc(Cl)cc3c2=O)cc1,-7.76%
3,CC1(OC(=O)C2CCCC2)C(=O)C=C2C=C(c3ccc(C#N)cc3)OC=C2C1=O (configuration not stated),24.5%
4,O=C1NCCn2nc3ccccc3c21,3.49%
5,COc1ccc(C)cc1Nc1nc(-c2c(C)[nH]c3ccccc23)cs1,0.17%
6,COc1ccc(C(CNC(=O)c2cccc(S(=O)(=O)Nc3ccccc3Cl)c2)N2CCOCC2)cc1 (configuration not stated),-26.9%
7,CC1(C)Cc2ccccc2-c2[nH]c(=S)[nH]c(=O)c21,3.5%
8,O=C(CCl)NNc1cccc(Cl)n1,50.5% (active)
9,Cn1c(NC(=O)c2ccccc2)nc2ccccc21,4.42%
10,O=c1cc(CCl)nc2scc(-c3ccccc3)n12,85.3% (active)
11,O=C(CCn1c(SCC(=O)c2ccccc2)nc2ccccc2c1=O)NCc1ccc(F)cc1,62.5% (active)
12,O=C1CCCN1C(=O)COc1ccc([N+](=O)[O-])cc1,-4.91%
13,COc1ccc(N2CCN(C(C)=C3C(=O)c4ccccc4C3=O)CC2)cc1,2.82%
14,O=C(CCl)Nc1cccc(CP(=O)(c2ccccc2)c2ccccc2)c1,87.8% (active)
15,CCOC(=O)[C@H]1[C@H]2COc3ccc(Cl)cc3[C@@H]2N2C(=O)c3cc(C)ccc3NC(=O)[C@@]12C,1.13%
16,Nc1ccccc1/C=N\N=C/c1ccccc1N,8.02%
17,COc1ccc(N=C(C)c2sc3ccccc3c2O)cc1,3.42%
18,O=C(NCCN1CCOCC1)c1cc(-c2cccs2)nc2ccccc12,-2.35%
19,COc1cccc(NC(C)=[N+](C)CCNS(=O)(=O)c2ccc(Cl)cc2)c1,8.66%
20,CN(C)CCc1c[nH]c2ccc(Cn3cncn3)cc12,4.56%
21,O=c1[nH]c(/C=C/c2cccc(Br)c2)nc2ccccc12,-7.5%
22,Oc1cc2c(cc1O)CN(C(=S)NCCc1ccc(Cl)cc1)CCC2,-0.15%

row,SMILES,inhibition
1,CCOC(=O)c1c(C)[nH]c(C(=O)OCC(=O)N2CCCC2=O)c1C,-4.82%
2,Cc1ccc2nc(NC(=O)C3CSC4(C)CCC(=O)N34)sc2c1 (configuration not stated),1.93%
3,O=C(Cc1ccc(Cl)cc1)NC(=S)Nc1ccccc1O,-0.02%
4,COc1ccc(Cl)cc1NC(=O)CN1CCN(C(=O)N2CCOCC2)CC1,1.76%
5,CCCCC1=CC2=CC(=O)C(C)(OC(=O)CC)C(=O)C2=CN1CCCOC(C)C (configuration not stated),19.3%
6,c1coc(-c2nc3nc4ccccc4n3nc2-c2ccco2)c1,47.1% (active)
7,COc1cccc(N(C(=O)C2COc3ccccc3O2)C(C(=O)NC2CCCCC2)c2ccc(O)cc2)c1 (configuration not stated),0.47%
8,Cc1ccc(N(Cc2cc3ccccc3[nH]c2=O)C(=O)c2cccs2)cc1,0.73%
9,CCCCn1c(N)c(N(CC(C)C)C(=O)CN(C)S(=O)(=O)c2ccc(F)cc2)c(=O)[nH]c1=O,16.4%
10,CCOC(=O)c1ccc(NC(=O)c2c(N)n(C)c(=O)[nH]c2=O)cc1,-7.15%
11,CCOC(=O)c1ccccc1C(=O)N1CCOCCOCCOCC1,0.47%
12,CCOC(=O)/C=C/c1ccc(C(F)(F)F)cc1S(=O)(=O)NC(C)(C)C,-1.78%
13,Cc1ccc(C)c(OCC(=O)N2CCN(C(=O)c3ccco3)CC2)c1,-2.08%
14,COc1ccc2oc(C(=O)N(CC(C)C)C3CCS(=O)(=O)C3)c(C)c2c1 (configuration not stated),-0.98%
15,COc1ccc2c(c1)SC(C)CC2=O (configuration not stated),-1.85%
16,Cc1ccc(NC(=O)C2CC(=O)N(c3ccc4c(c3)OCCO4)C2)cc1S(=O)(=O)N1CCCCCC1 (configuration not stated),0.87%
17,COC(=O)c1ccc(CSc2nnc(NC(C)C)s2)cc1,-6.8%
18,Cc1oc2c(c1C(=O)N1CCOCC1)C(=O)c1ccccc1C2=O,49% (active)
19,O=[N+]([O-])c1ccc(N=Cc2c(O)ccc3ccccc23)cc1,37.5% (active)
20,CN(C)CCn1c2c(c(SCC(=O)NCc3ccccc3)nc1=O)CCC2,0.7%
21,c1ccc(CSc2nnc(-c3ccco3)c(-c3ccco3)n2)cc1,59.8% (active)
22,COc1ccc(-c2cnc(SCCNC(=O)c3ccc4c(c3)OCO4)[nH]2)cc1,-3.18%

row,SMILES,inhibition
1,C[C@H]1CC[C@]2(O[C@@H](CCO)C[C@@H](O)[C@@H]2O)O1,1.91%
2,CN(C)c1ccc(S(=O)(=O)NCC(=O)NCC2CCCCC2)cc1[N+](=O)[O-],-5.25%
3,S=c1[nH]nc(-c2ccc(Cl)cc2)n1CC1CCCO1 (configuration not stated),6.47%
4,CC(C)(C)OC(=O)c1c(N)n(CCCN2CCCC2=O)c2nc3ccccc3nc12,63.9% (active)
5,CS(=O)(=O)c1ccc(C(=O)OCC(=O)NNC(=O)COc2ccc(Cl)cc2)cc1,1.2%
6,CN1CCN(/N=C/c2ccc(-c3ccc([N+](=O)[O-])cc3)o2)CC1,3.62%
7,CCOC(=O)c1cc(NC(=O)c2cccnc2)ccn1,11.6%
8,O=C(CSc1n[nH]c(-c2cccs2)n1)N1CCCCC1,0.4%
9,CCN1CCN(C(=O)N[C@@H](C(=O)N[C@@H]2C(=O)N3C(C(=O)O)=C(CSc4nnnn4C)CS[C@H]23)c2ccc(O)cc2)C(=O)C1=O,-2.08%
10,O=C(Nc1ccc(S(=O)(=O)N2CCCCC2)cc1)C1CCN(C(=O)c2ccc(F)cc2)CC1,-4.69%
11,CCc1noc(C)c1C(=O)N1CCCSC1=Nc1ccccc1OC,-0.08%
12,Brc1ccc(CSc2ccc(-c3ccco3)nn2)cc1,-3.33%
13,CC(OC(=O)CCCOc1ccccc1)C(=O)Nc1ccc(Cl)cn1 (configuration not stated),-0.72%
14,CCN(C(=O)COC(=O)c1cc(NS(=O)(=O)c2ccc(Cl)c([N+](=O)[O-])c2)ccc1O)C1CCCCC1,38.5% (active)
15,CSc1ccccc1NC(=O)c1cnc2sc(C)cn2c1=O,-0.65%
16,Cc1cc(NC(=O)C(C)N2C(=O)c3ccccc3S2(=O)=O)no1 (configuration not stated),12.5%
17,COc1cccc(N2CC(NC(=O)c3ccc4ccccc4c3)CC2=O)c1 (configuration not stated),-0.99%
18,C=CCNC(=O)c1cc(-c2ccccc2O)on1,3.47%
19,O=C(OCC1O[C@@H](OC(=O)c2cc(O)c(O)c(O)c2)[C@@H](OC(=O)c2cc(O)c(O)c(O)c2)[C@@H](OC(=O)c2cc(O)c(O)c(O)c2)[C@@H]1OC(=O)c1cc(O)c(O)c(O)c1)c1cc(O)c(O)c(O)c1 (some centres not stated),43.9% (active)
20,CC(OC(=O)CCC(=O)c1ccccc1)C(=O)Nc1ccc(F)cc1 (configuration not stated),3.4%
21,COc1ccc(Cc2nnc(SCC(=O)N(c3ccccc3)C(C)C)n(N)c2=O)cc1,-0.68%
22,CC(=O)N1CCN(C(=O)c2cc(-c3ccc(C)o3)nc3ccccc23)CC1,5.42%

row,SMILES,inhibition
1,CCOC(=O)N1CCC(NC(=O)CCc2ccccc2)CC1,-0.86%
2,COc1c(O)cc2oc(-c3ccc(O)c(O)c3)cc(=O)c2c1O,37% (active)
3,CCOC(=O)N1CCC(c2cc(=O)n(-c3ccccc3)[nH]2)CC1,37.3% (active)
4,CSc1nsc(SCC(=O)Nc2cc(C(=O)O)ccc2C)n1,-0.11%
5,O=C(NCC1CC1)c1onc(CSc2ccccc2)c1C(=O)NCC1CC1,4.37%
6,O=C(Cc1ccc(Br)cc1)NCCN1CCOCC1,-0.16%
7,Cc1c(C)n2c(SCC(=O)NC3CCCC3)nnc2[nH]c1=O,3.72%
8,Cc1ccc([N+](=O)[O-])cc1S(=O)(=O)N1CCCN(C)CC1,2.63%
9,O=C(Cc1c[nH]c2ccccc12)OCCOC(=O)Cc1c[nH]c2ccccc12,-2.78%
10,Cc1ccc(C(=O)OCC(=O)N2CC(C)CC(C)C2)cc1S(=O)(=O)N1CCCCC1 (configuration not stated),1.6%
11,O=C(NCCS(=O)(=O)N1CCN(c2ccccc2)CC1)c1ccco1,1.82%
12,Cc1ccc(Cn2c(=N)c(S(=O)(=O)c3ccc(C)cc3)cc3c(=O)n4ccccc4nc32)cc1,1.35%
13,CN(C)C(=O)N=NC(=O)N(C)C,1.15%
14,Cc1nn(-c2ccccc2)c(C)c1NC(=O)COc1ccc(Cl)cc1Cl,8.17%
15,Cc1ccc(NC(=O)CN(C)C(=O)Cn2nnc(-c3ccccc3)n2)cc1,1.43%
16,O=C(N/N=C/c1c[nH]c2ccccc12)c1cc2ccccc2o1,-5.04%
17,Cc1ccc(N(Cc2cc(=O)[nH]c3ccccc23)C(=O)CCl)cc1,80% (active)
18,Cc1ccc(/C=C2/SC(=S)N(CCC(=O)NCCCN3CCOCC3)C2=O)cc1,36.4% (active)
19,CC(C)CN(C(=O)COC(=O)c1ccc(Cl)c(N)c1)c1c(N)n(Cc2ccccc2)c(=O)[nH]c1=O,3.23%
20,CCCN1CC=C2C(C#N)=C(N)C(C#N)(C#N)C(c3cc(OC)ccc3OC)C2C1 (configuration not stated),3.38%
21,COc1cc(/C=N/NC(=O)c2cc(C)n(-c3ccc(F)cc3)c2C)cc(OC)c1O,35.7% (active)
